# ± gives the standard deviation.
# T1: HaloTag-ATRX ADD domain (163-292)
# T1 chain: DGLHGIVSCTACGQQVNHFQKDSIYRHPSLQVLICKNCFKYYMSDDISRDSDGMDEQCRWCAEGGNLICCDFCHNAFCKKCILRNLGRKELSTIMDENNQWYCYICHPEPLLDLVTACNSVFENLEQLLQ
# Key:
# Test in all cases: peptide microarray binding signal (635 nm), min-max normalized on array (fraction of array maximum); higher = stronger binding
# [1] = molecular target: T1, HaloTag-ATRX ADD domain (163-292)
# How it was run: (§1)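 Arrays carried histone 13-mer peptide–cellulose conjugates printed in triplicate on nitrocellulose alongside a Cy3 tracer. After overnight blocking at 4°C, they were incubated for 1 h at 4°C with biotin-labelled HaloTag reader fusions (10 nM to 1 μM) plus streptavidin-Alexa Fluor 647, or with rabbit histone antibodies (1:10,000 to 1:2,000) plus anti-rabbit Alexa 647. Scanning on an Axon GenePix 4000B used 635 nm for signal and 532 nm for misprints. The binding signal reported is each triplicate's mean spot intensity after per-library min-max scaling.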
# [2] = molecular target: HaloTag-ING2 PHD (mouse Ing2 200-280)
# How it was run: as §1
# [3] = molecular target: anti-H3K4me3 antibody ab8580
# How it was run: as §1
# [4] = molecular target: anti-H3K9me3 antibody ab8898
# How it was run: as §1
# [5] = peptide region: H4 38-50, peptide modifications: H4K44me1 H4R45cit, binder concentration: 1:2,000 dilution
# [6] = peptide region: H4 38-50, peptide modifications: H4K44me1 H4R45cit, binder concentration: 1:10,000 dilution
# [7] = peptide region: H4 16-28, peptide modifications: H4R23me2a, binder concentration: 1:2,000 dilution
# [8] = peptide region: H4 16-28, peptide modifications: H4R23cit, binder concentration: 1:2,000 dilution
# [9] = peptide region: H4 16-28, peptide modifications: H4R23cit, binder concentration: 1:10,000 dilution
# [10] = peptide region: H4 38-50, peptide modifications: H4K44me1 H4R45me1, binder concentration: 1:2,000 dilution
# [11] = peptide region: H4 38-50, peptide modifications: H4K44me1 H4R45me1, binder concentration: 1:10,000 dilution
# [12] = peptide region: H4 16-28, peptide modifications: H4R23me1, binder concentration: 1:2,000 dilution
# [13] = peptide region: H4 16-28, peptide modifications: H4R23me2s, binder concentration: 1:2,000 dilution
# [14] = peptide region: H4 38-50, peptide modifications: H4K44me1, binder concentration: 1:2,000 dilution
# [15] = peptide region: H4 38-50, peptide modifications: H4K44me1, binder concentration: 1:10,000 dilution
# [16] = peptide region: H4 38-50, binder concentration: 1:2,000 dilution
# [17] = peptide region: H4 38-50, binder concentration: 1:10,000 dilution
# [18] = peptide region: H4 38-50, peptide modifications: H4K44ac, binder concentration: 1:2,000 dilution
# [19] = peptide region: H4 38-50, peptide modifications: H4K44ac, binder concentration: 1:10,000 dilution
# [20] = peptide region: H4 16-28, peptide modifications: H4R19me2s H4K20me3, binder concentration: 1:2,000 dilution
# [21] = peptide region: H4 16-28, peptide modifications: H4R19me2s H4K20me3, binder concentration: 1:10,000 dilution
# [22] = peptide region: H4 16-28, peptide modifications: H4R19me2s, binder concentration: 1:2,000 dilution
# [23] = peptide region: H4 38-50, peptide modifications: H4K44ac H4R45me1, binder concentration: 1:2,000 dilution
# [24] = peptide region: H4 38-50, peptide modifications: H4K44ac H4R45me1, binder concentration: 1:10,000 dilution
binder,measurement,setting,value
ARRGGVKRISGLI [H4 38-50 A R R G G V Kme Rcit I S G L I],peptide microarray binding signal,"[1]; peptide region: H4 38-50, peptide modifications: H4K44me1 H4R45cit, binder concentration: 50 nM",0.00502 ± 0.00054
same,peptide microarray binding signal,"[1]; peptide region: H4 38-50, peptide modifications: H4K44me1 H4R45cit, binder concentration: 500 nM",0.0041 ± 5.8e-05
same,peptide microarray binding signal,"[2]; peptide region: H4 38-50, peptide modifications: H4K44me1 H4R45cit, binder concentration: 10 nM",0.00603 ± 0.00023
same,peptide microarray binding signal,"[2]; peptide region: H4 38-50, peptide modifications: H4K44me1 H4R45cit, binder concentration: 100 nM",0.00652 ± 0.0007
same,peptide microarray binding signal,[3]; [5],0.00106 ± 0.00014
same,peptide microarray binding signal,[3]; [6],0.0016 ± 2.7e-05
same,peptide microarray binding signal,[4]; [5],0.00074 ± 1.7e-05
same,peptide microarray binding signal,[4]; [6],0.00133 ± 2.3e-05
KRHRKVLRDNIQG [H4 16-28 K R H R K V L Rme2a D N I Q G],peptide microarray binding signal,"[1]; peptide region: H4 16-28, peptide modifications: H4R23me2a, binder concentration: 500 nM",0.0285 ± 0.039
same,peptide microarray binding signal,"[2]; peptide region: H4 16-28, peptide modifications: H4R23me2a, binder concentration: 100 nM",0.000425 ± 4.9e-06
same,peptide microarray binding signal,[3]; [7],7.55e-05 ± 8.5e-07
same,peptide microarray binding signal,[4]; [7],0
KRHRKVLRDNIQG [H4 16-28 K R H R K V L Rcit D N I Q G],peptide microarray binding signal,"[1]; peptide region: H4 16-28, peptide modifications: H4R23cit, binder concentration: 50 nM",0.00241 ± 3.7e-05
same,peptide microarray binding signal,"[1]; peptide region: H4 16-28, peptide modifications: H4R23cit, binder concentration: 500 nM",0.00457 ± 0.00023
same,peptide microarray binding signal,"[2]; peptide region: H4 16-28, peptide modifications: H4R23cit, binder concentration: 10 nM",0.00597 ± 0.00064
same,peptide microarray binding signal,"[2]; peptide region: H4 16-28, peptide modifications: H4R23cit, binder concentration: 100 nM",0.00291 ± 0.00024
same,peptide microarray binding signal,[3]; [8],0.000925 ± 1.6e-05
same,peptide microarray binding signal,[3]; [9],0.002 ± 0.00019
same,peptide microarray binding signal,[4]; [8],0.000544 ± 6.6e-05
same,peptide microarray binding signal,[4]; [9],0.00115
ARRGGVKRISGLI [H4 38-50 A R R G G V Kme Rme I S G L I],peptide microarray binding signal,"[1]; peptide region: H4 38-50, peptide modifications: H4K44me1 H4R45me1, binder concentration: 50 nM",0.0377 ± 0.00093
same,peptide microarray binding signal,"[1]; peptide region: H4 38-50, peptide modifications: H4K44me1 H4R45me1, binder concentration: 500 nM",0.0199 ± 0.00027
same,peptide microarray binding signal,"[2]; peptide region: H4 38-50, peptide modifications: H4K44me1 H4R45me1, binder concentration: 10 nM",0.0751 ± 0.0022
same,peptide microarray binding signal,"[2]; peptide region: H4 38-50, peptide modifications: H4K44me1 H4R45me1, binder concentration: 100 nM",0.031 ± 0.0006
same,peptide microarray binding signal,[3]; [10],0.00727 ± 0.00021
same,peptide microarray binding signal,[3]; [11],0.02163 ± 0.00021
same,peptide microarray binding signal,[4]; [10],0.0055 ± 9.8e-05
same,peptide microarray binding signal,[4]; [11],0.02058 ± 0.00019
KRHRKVLRDNIQG [H4 16-28 K R H R K V L Rme D N I Q G],peptide microarray binding signal,"[1]; peptide region: H4 16-28, peptide modifications: H4R23me1, binder concentration: 500 nM",0.000143 ± 4.6e-06
same,peptide microarray binding signal,"[2]; peptide region: H4 16-28, peptide modifications: H4R23me1, binder concentration: 100 nM",0.000354 ± 4.1e-06
same,peptide microarray binding signal,[3]; [12],0.000132 ± 1.5e-06
same,peptide microarray binding signal,[4]; [12],1.51e-05 ± 1.7e-07
KRHRKVLRDNIQG [H4 16-28 K R H R K V L Rme2s D N I Q G],peptide microarray binding signal,"[1]; peptide region: H4 16-28, peptide modifications: H4R23me2s, binder concentration: 500 nM",0.000333 ± 1.9e-05
same,peptide microarray binding signal,"[2]; peptide region: H4 16-28, peptide modifications: H4R23me2s, binder concentration: 100 nM",0.000354 ± 1.5e-05
same,peptide microarray binding signal,[3]; [13],0.000849 ± 0.00028
same,peptide microarray binding signal,[4]; [13],1.51e-05 ± 1.7e-07
ARRGGVKRISGLI [H4 38-50 A R R G G V Kme R I S G L I],peptide microarray binding signal,"[1]; peptide region: H4 38-50, peptide modifications: H4K44me1, binder concentration: 50 nM",0.00765 ± 0.00015
same,peptide microarray binding signal,"[1]; peptide region: H4 38-50, peptide modifications: H4K44me1, binder concentration: 500 nM",0.0147 ± 0.0013
same,peptide microarray binding signal,"[2]; peptide region: H4 38-50, peptide modifications: H4K44me1, binder concentration: 10 nM",0.01074 ± 8.4e-05
same,peptide microarray binding signal,"[2]; peptide region: H4 38-50, peptide modifications: H4K44me1, binder concentration: 100 nM",0.0234 ± 0.0011
same,peptide microarray binding signal,[3]; [14],0.00691 ± 0.00072
same,peptide microarray binding signal,[3]; [15],0.00719 ± 0.00029
same,peptide microarray binding signal,[4]; [14],0.00751 ± 0.0003
same,peptide microarray binding signal,[4]; [15],0.00703 ± 0.0019
ARRGGVKRISGLI [H4 38-50 A R R G G V K R I S G L I],peptide microarray binding signal,"[1]; peptide region: H4 38-50, binder concentration: 50 nM",0.00398 ± 0.00022
same,peptide microarray binding signal,"[1]; peptide region: H4 38-50, binder concentration: 500 nM",0.00614 ± 6.4e-05
same,peptide microarray binding signal,"[2]; peptide region: H4 38-50, binder concentration: 10 nM",0.003641 ± 3.4e-05
same,peptide microarray binding signal,"[2]; peptide region: H4 38-50, binder concentration: 100 nM",0.0105 ± 0.00039
same,peptide microarray binding signal,[3]; [16],0.000434 ± 8.7e-06
same,peptide microarray binding signal,[3]; [17],0.000913
same,peptide microarray binding signal,[4]; [16],0.000151 ± 1.6e-06
same,peptide microarray binding signal,[4]; [17],0.000634 ± 1.2e-05
ARRGGVKRISGLI [H4 38-50 A R R G G V Kac R I S G L I],peptide microarray binding signal,"[1]; peptide region: H4 38-50, peptide modifications: H4K44ac, binder concentration: 50 nM",0.00298 ± 0.00042
same,peptide microarray binding signal,"[1]; peptide region: H4 38-50, peptide modifications: H4K44ac, binder concentration: 500 nM",0.002238 ± 1.9e-05
same,peptide microarray binding signal,"[2]; peptide region: H4 38-50, peptide modifications: H4K44ac, binder concentration: 10 nM",0.00477 ± 0.00013
same,peptide microarray binding signal,"[2]; peptide region: H4 38-50, peptide modifications: H4K44ac, binder concentration: 100 nM",0.00751 ± 0.00045
same,peptide microarray binding signal,[3]; [18],0.00347 ± 0.0006
same,peptide microarray binding signal,[3]; [19],0.00251 ± 5.9e-05
same,peptide microarray binding signal,[4]; [18],0.00142 ± 3.6e-05
same,peptide microarray binding signal,[4]; [19],0.00138 ± 4.9e-05
KRHRKVLRDNIQG [H4 16-28 K R H Rme2s Kme3 V L R D N I Q G],peptide microarray binding signal,"[1]; peptide region: H4 16-28, peptide modifications: H4R19me2s H4K20me3, binder concentration: 50 nM",0.006019 ± 4.1e-05
same,peptide microarray binding signal,"[1]; peptide region: H4 16-28, peptide modifications: H4R19me2s H4K20me3, binder concentration: 500 nM",0.00524 ± 0.00012
same,peptide microarray binding signal,"[2]; peptide region: H4 16-28, peptide modifications: H4R19me2s H4K20me3, binder concentration: 10 nM",0.01444 ± 0.00013
same,peptide microarray binding signal,"[2]; peptide region: H4 16-28, peptide modifications: H4R19me2s H4K20me3, binder concentration: 100 nM",0.0125 ± 0.00075
same,peptide microarray binding signal,[3]; [20],0.0051 ± 0.00088
same,peptide microarray binding signal,[3]; [21],0.00451 ± 0.0013
same,peptide microarray binding signal,[4]; [20],0.00438 ± 0.0021
same,peptide microarray binding signal,[4]; [21],0.00663 ± 0.00022
KRHRKVLRDNIQG [H4 16-28 K R H Rme2s K V L R D N I Q G],peptide microarray binding signal,"[1]; peptide region: H4 16-28, peptide modifications: H4R19me2s, binder concentration: 500 nM",0.000524 ± 1.4e-05
same,peptide microarray binding signal,"[2]; peptide region: H4 16-28, peptide modifications: H4R19me2s, binder concentration: 100 nM",0
same,peptide microarray binding signal,[3]; [22],0.000491 ± 9.2e-05
same,peptide microarray binding signal,[4]; [22],3.02e-05 ± 3.4e-07
ARRGGVKRISGLI [H4 38-50 A R R G G V Kac Rme I S G L I],peptide microarray binding signal,"[1]; peptide region: H4 38-50, peptide modifications: H4K44ac H4R45me1, binder concentration: 50 nM",0.0131 ± 0.00062
same,peptide microarray binding signal,"[1]; peptide region: H4 38-50, peptide modifications: H4K44ac H4R45me1, binder concentration: 500 nM",0.01695 ± 5.7e-05
same,peptide microarray binding signal,"[2]; peptide region: H4 38-50, peptide modifications: H4K44ac H4R45me1, binder concentration: 10 nM",0.0235 ± 0.0022
same,peptide microarray binding signal,"[2]; peptide region: H4 38-50, peptide modifications: H4K44ac H4R45me1, binder concentration: 100 nM",0.048 ± 0.0095
same,peptide microarray binding signal,[3]; [23],0.00338 ± 0.00048
same,peptide microarray binding signal,[3]; [24],0.00685 ± 0.0005
same,peptide microarray binding signal,[4]; [23],0.00296 ± 0.00039
same,peptide microarray binding signal,[4]; [24],0.00306 ± 4.5e-05
